# Results taken from paper PMC7862700, “An all-to-all approach to the identification of sequence-specific readers for epigenetic DNA modifications on cytosine”.
# Experiments:
# Assay in all cases: DAPPL (digital affinity profiling via proximity ligation, sequencing); 10 mM Tris-HCl pH 7.5, 50 mM NaCl, 1 mM DTT, 4% glycerol, room temperature, 30 min; GST-TFs on glutathione beads, 16-mer random dsDNA library, 0.1% formaldehyde crosslink after washing; high values mean tight binding
# FEV = target: T1, FEV (Homo sapiens, UniProt Q99581 1-238); details: protein: recombinant; tags: N-terminal GST; dsDNA, one strand shown
# T1 sequence: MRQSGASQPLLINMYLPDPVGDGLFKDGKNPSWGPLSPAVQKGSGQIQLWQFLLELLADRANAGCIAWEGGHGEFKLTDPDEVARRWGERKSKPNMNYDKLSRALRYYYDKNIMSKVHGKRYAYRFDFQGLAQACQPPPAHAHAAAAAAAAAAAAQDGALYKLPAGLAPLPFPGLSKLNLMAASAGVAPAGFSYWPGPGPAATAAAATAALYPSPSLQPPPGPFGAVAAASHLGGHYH
# Outline: (§1)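 Pools of DNA-barcoded human transcription factors, expressed in yeast as GST fusions on glutathione beads and combined with a tag-only sample, were incubated with 200 nmole of a 16-mer random double-stranded DNA library. Incubation took 30 min at room temperature in Tris/NaCl/DTT/glycerol buffer and was followed by washing, 0.1% formaldehyde crosslinking, proximity ligation (BsaI/T4 ligase, 1 h, 37 °C), PCR amplification and sequencing on an Illumina NextSeq500. Binding signal is the ratio of a hexamer's read frequency for a factor to its frequency for the tag-only sample.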
# ETV5 = ETV5 (Homo sapiens, UniProt P41161 1-510); details: protein: recombinant; tags: N-terminal GST; dsDNA, one strand shown
# Outline: as §1
# HSF1 = HSF1 (Homo sapiens, UniProt Q00613 1-529); details: protein: recombinant; tags: N-terminal GST; chain copies: 3; dsDNA, one strand shown
# Outline: as §1
# SPIC = target: T2, SPIC (Homo sapiens, UniProt Q8N5J4 1-248); details: protein: recombinant; tags: N-terminal GST; dsDNA, one strand shown
# T2 sequence: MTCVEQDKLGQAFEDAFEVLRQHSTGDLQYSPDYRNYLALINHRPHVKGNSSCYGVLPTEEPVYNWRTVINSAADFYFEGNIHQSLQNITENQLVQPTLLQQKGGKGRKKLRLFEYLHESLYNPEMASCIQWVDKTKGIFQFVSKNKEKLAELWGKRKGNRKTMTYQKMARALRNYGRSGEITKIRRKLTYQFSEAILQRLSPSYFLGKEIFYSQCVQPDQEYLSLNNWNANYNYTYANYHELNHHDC
# Outline: as §1
# ELF4 = ELF4 (Homo sapiens, UniProt Q99607 1-663); details: protein: recombinant; tags: N-terminal GST; dsDNA, one strand shown
# Outline: as §1
# ELK4 = target: T3, ELK4 (Homo sapiens, UniProt P28324-2 1-405); details: protein: recombinant; tags: N-terminal GST; dsDNA, one strand shown
# T3 sequence: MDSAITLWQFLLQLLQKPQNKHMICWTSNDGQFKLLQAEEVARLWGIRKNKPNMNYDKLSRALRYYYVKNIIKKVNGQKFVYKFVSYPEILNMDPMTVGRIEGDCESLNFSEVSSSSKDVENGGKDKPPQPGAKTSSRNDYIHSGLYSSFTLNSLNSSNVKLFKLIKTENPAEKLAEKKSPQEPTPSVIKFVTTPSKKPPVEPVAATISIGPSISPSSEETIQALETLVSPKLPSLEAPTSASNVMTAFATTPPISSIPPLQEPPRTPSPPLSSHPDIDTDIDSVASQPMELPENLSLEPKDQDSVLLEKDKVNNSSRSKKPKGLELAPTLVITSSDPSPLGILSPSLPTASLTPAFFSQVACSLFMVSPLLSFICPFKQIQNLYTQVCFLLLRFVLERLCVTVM
# Outline: as §1
# ETV2 = target: T4, ETV2 (Homo sapiens, UniProt O00321 1-342); details: protein: recombinant; tags: N-terminal GST; dsDNA, one strand shown
# T4 sequence: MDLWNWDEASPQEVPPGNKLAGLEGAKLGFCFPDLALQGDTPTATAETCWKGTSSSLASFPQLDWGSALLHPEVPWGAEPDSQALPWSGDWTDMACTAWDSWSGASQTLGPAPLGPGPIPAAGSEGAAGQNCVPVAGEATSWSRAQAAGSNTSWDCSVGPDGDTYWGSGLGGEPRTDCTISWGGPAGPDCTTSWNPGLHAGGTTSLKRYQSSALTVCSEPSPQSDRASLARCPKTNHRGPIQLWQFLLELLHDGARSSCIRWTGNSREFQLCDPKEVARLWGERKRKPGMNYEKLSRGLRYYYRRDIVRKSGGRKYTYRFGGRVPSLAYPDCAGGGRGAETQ
# Outline: as §1
# ELF3 = target: T5, ELF3 (Homo sapiens, UniProt P78545 1-371); details: protein: recombinant; tags: N-terminal GST; dsDNA, one strand shown
# T5 sequence: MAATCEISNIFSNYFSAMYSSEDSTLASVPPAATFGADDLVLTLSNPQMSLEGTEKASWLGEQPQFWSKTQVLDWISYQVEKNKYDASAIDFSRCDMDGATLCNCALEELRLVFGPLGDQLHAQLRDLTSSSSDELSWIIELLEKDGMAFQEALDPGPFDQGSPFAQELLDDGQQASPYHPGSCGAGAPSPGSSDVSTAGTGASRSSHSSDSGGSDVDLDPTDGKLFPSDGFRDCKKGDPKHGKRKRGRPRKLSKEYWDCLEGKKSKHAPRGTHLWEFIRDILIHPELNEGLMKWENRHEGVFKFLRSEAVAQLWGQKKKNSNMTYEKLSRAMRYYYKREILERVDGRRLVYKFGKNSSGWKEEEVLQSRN
# Outline: as §1
# CRX = CRX (Homo sapiens, UniProt O43186 1-299); details: protein: recombinant; tags: N-terminal GST; dsDNA, one strand shown
# Outline: as §1
# ETV1 = ETV1 (Homo sapiens, UniProt P50549 1-477); details: protein: recombinant; tags: N-terminal GST; dsDNA, one strand shown
# Outline: as §1
# ERF = target: T6, ERF (Homo sapiens, UniProt P50548 1-548); details: protein: recombinant; tags: N-terminal GST; dsDNA, one strand shown
# T6 sequence: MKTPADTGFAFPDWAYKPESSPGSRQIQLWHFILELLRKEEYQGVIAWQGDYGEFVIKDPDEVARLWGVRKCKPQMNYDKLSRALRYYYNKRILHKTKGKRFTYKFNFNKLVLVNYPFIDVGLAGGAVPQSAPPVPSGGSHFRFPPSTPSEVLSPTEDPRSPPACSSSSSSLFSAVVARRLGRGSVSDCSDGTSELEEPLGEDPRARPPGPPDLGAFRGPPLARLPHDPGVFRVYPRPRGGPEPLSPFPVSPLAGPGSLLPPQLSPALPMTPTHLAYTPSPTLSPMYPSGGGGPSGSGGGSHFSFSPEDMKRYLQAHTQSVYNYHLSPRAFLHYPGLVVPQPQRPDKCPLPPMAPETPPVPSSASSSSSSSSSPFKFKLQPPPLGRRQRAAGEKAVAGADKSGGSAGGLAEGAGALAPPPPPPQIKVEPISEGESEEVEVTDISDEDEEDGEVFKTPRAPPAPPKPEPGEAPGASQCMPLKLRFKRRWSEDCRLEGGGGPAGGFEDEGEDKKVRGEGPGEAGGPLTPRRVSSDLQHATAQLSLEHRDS
# Outline: as §1
# ETV3L = target: T7, ETV3L (Homo sapiens, UniProt Q6ZN32 1-361); details: protein: recombinant; tags: N-terminal GST; dsDNA, one strand shown
# T7 sequence: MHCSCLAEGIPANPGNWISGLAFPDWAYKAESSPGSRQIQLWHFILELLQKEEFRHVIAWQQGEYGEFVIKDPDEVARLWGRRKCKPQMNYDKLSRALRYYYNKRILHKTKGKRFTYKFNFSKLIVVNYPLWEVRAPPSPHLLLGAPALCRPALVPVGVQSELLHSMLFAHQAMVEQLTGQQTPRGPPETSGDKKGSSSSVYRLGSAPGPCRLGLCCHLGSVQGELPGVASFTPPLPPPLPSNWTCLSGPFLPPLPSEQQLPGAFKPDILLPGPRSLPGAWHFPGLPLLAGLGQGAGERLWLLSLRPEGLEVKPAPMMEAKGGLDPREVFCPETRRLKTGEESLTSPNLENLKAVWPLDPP
# Outline: as §1
# ETS2 = target: T8, ETS2 (Homo sapiens, UniProt P15036 1-469); details: protein: recombinant; tags: N-terminal GST; dsDNA, one strand shown
# T8 sequence: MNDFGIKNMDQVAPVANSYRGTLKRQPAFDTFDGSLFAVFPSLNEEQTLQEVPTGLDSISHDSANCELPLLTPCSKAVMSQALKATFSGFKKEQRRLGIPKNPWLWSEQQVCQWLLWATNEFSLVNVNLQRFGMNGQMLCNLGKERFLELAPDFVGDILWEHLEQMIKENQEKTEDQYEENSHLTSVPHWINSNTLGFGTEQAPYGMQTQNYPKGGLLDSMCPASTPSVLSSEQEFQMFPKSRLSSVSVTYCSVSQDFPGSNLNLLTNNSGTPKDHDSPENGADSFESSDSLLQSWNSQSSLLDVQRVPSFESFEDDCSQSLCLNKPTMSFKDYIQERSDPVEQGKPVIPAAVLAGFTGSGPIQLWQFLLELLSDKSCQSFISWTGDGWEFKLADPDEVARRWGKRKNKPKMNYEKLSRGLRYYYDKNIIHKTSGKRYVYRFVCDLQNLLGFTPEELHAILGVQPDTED
# Outline: as §1
# SPDEF = target: T9, SPDEF (Homo sapiens, UniProt O95238 1-335); details: protein: recombinant; tags: N-terminal GST; dsDNA, one strand shown
# T9 sequence: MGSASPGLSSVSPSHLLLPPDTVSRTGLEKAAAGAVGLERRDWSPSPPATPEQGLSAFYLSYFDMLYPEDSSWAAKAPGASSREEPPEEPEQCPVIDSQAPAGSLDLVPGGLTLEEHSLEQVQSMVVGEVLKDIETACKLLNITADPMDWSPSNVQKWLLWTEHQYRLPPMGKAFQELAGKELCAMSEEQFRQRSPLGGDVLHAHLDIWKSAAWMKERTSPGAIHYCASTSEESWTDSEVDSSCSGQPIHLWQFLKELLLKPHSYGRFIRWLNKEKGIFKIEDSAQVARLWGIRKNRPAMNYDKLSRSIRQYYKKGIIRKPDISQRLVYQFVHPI
# Outline: as §1
# ETV7 = target: T10, ETV7 (Homo sapiens, UniProt Q9Y603 1-341); details: protein: recombinant; tags: N-terminal GST; dsDNA, one strand shown
# T10 sequence: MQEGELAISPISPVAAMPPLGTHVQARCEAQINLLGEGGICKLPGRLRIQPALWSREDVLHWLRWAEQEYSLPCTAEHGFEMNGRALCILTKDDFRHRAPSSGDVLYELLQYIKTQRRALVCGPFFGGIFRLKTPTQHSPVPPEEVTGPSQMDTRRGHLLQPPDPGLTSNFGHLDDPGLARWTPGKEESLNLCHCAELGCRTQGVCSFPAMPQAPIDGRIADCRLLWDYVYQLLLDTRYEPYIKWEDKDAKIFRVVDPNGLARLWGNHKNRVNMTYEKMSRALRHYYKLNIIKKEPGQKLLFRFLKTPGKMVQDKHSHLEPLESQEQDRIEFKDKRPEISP
# Outline: as §1
# ELF5 = target: T11, ELF5 (Homo sapiens, UniProt Q9UKW6-2 1-255); details: protein: recombinant; tags: N-terminal GST; dsDNA, one strand shown
# T11 sequence: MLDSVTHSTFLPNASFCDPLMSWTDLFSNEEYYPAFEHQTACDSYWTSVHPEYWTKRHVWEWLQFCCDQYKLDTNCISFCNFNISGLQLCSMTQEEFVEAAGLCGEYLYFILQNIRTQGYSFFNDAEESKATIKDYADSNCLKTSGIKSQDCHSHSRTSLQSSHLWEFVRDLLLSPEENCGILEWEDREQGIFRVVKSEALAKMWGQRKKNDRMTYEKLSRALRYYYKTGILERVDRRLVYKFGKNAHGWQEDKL
# Outline: as §1
# ETV3 = target: T12, ETV3 (Homo sapiens, UniProt P41162-2 1-143); details: protein: recombinant; tags: N-terminal GST; dsDNA, one strand shown
# T12 sequence: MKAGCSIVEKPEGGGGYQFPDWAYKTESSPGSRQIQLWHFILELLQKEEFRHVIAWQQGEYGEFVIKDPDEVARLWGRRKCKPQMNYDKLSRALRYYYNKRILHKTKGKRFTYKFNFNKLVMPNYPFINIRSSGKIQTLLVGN
# Outline: as §1
# ETV6 = ETV6 (Homo sapiens, UniProt P41212 1-452); details: protein: recombinant; tags: N-terminal GST; dsDNA, one strand shown
# Outline: as §1
# Sequence of HSF1 (Q00613 whole entry): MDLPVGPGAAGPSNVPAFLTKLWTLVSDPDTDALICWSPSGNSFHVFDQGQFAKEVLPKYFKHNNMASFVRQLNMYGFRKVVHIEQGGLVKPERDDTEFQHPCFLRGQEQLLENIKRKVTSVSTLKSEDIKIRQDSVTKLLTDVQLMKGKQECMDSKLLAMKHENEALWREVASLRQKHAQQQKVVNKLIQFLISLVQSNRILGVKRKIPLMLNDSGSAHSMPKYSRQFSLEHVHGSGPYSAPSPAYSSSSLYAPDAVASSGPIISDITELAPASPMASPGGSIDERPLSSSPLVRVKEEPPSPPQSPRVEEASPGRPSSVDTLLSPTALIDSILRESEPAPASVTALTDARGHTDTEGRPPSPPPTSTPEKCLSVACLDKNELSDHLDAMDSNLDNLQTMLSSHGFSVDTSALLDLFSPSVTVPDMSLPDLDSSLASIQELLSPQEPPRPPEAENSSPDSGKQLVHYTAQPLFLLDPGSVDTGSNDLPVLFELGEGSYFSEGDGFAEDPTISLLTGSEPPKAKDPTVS
# Sequence of ETV5 (P41161 whole entry): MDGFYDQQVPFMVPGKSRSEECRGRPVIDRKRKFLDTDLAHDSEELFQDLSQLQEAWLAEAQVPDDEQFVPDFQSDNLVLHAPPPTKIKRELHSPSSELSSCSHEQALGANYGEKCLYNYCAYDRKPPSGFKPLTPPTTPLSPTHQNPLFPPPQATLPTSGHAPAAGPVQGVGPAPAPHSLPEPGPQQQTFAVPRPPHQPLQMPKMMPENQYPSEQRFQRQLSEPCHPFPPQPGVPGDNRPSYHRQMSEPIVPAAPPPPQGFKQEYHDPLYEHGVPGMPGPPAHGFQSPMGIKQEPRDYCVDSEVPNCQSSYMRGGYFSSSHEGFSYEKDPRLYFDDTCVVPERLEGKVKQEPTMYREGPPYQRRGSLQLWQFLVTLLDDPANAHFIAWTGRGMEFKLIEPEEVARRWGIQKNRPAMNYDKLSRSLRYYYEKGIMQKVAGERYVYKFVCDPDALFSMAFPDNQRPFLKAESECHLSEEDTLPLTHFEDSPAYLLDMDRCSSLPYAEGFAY
# Sequence of CRX (O43186 whole entry): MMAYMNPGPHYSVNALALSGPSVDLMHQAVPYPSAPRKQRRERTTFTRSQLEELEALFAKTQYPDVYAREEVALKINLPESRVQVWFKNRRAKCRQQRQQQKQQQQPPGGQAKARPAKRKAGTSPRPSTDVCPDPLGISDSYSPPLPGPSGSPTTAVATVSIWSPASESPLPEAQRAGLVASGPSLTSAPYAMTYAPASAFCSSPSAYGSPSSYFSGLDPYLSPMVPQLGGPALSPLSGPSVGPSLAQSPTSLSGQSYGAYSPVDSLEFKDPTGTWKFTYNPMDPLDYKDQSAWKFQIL
# Sequence of ETV1 (P50549 whole entry): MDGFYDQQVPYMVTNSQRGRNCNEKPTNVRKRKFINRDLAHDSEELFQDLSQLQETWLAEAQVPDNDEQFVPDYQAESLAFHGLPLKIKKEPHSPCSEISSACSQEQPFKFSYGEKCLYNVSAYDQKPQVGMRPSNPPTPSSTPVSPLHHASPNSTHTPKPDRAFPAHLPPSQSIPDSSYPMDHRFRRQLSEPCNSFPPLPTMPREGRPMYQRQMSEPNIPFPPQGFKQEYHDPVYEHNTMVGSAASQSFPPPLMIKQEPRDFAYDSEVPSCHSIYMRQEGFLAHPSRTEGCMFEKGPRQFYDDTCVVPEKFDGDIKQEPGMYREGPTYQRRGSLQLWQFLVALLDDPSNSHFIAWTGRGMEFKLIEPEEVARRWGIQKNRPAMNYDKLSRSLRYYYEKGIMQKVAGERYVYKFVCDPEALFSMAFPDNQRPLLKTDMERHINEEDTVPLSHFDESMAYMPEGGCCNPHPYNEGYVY
# Sequence of ELF4 (Q99607 whole entry): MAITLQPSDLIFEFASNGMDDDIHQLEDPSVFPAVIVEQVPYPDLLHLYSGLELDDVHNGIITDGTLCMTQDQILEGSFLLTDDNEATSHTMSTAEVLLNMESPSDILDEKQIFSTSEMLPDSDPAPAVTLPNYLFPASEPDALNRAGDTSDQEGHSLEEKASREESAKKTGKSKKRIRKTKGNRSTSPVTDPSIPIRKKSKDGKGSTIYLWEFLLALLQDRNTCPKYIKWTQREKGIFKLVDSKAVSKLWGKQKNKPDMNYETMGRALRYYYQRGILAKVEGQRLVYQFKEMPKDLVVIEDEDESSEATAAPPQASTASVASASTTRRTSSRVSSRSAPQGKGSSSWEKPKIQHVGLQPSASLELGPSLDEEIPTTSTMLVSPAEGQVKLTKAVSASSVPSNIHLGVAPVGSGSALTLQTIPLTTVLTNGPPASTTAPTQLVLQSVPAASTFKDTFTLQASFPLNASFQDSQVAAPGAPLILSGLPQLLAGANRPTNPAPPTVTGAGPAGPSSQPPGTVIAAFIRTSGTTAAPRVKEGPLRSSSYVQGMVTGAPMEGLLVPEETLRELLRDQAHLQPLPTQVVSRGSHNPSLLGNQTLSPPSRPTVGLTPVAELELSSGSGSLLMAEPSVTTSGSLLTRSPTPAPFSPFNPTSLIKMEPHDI
# Sequence of ETV6 (P41212 whole entry): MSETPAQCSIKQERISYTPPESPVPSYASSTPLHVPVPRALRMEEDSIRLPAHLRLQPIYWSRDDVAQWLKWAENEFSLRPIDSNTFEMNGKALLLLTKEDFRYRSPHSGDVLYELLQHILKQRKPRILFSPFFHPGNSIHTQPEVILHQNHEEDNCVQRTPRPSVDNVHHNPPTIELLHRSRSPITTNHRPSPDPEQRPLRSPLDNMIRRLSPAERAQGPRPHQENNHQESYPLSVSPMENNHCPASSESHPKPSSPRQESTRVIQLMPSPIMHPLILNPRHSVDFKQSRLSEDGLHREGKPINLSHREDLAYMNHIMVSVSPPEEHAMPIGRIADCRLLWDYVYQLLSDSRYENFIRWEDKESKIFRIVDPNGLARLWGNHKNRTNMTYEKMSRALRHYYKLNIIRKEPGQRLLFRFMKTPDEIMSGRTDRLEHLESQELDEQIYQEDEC
sequence,measurement,setting,value
AAATCA,binding signal,FEV,"1.2 fold enrichment (6-mer frequency, TF over GST control)"
same,binding signal,ETV5,"1.26 fold enrichment (6-mer frequency, TF over GST control)"
same,binding signal,HSF1,"1.17 fold enrichment (6-mer frequency, TF over GST control)"
same,binding signal,SPIC,"1.18 fold enrichment (6-mer frequency, TF over GST control)"
same,binding signal,ELF4,"1.24 fold enrichment (6-mer frequency, TF over GST control)"
same,binding signal,ELK4,"1.23 fold enrichment (6-mer frequency, TF over GST control)"
same,binding signal,ETV2,"1.39 fold enrichment (6-mer frequency, TF over GST control)"
same,binding signal,ELF3,"1.27 fold enrichment (6-mer frequency, TF over GST control)"
same,binding signal,CRX,"1.33 fold enrichment (6-mer frequency, TF over GST control)"
same,binding signal,ETV1,"1.18 fold enrichment (6-mer frequency, TF over GST control)"
same,binding signal,ERF,"1.23 fold enrichment (6-mer frequency, TF over GST control)"
same,binding signal,ETV3L,"1.27 fold enrichment (6-mer frequency, TF over GST control)"
same,binding signal,ETS2,"1.22 fold enrichment (6-mer frequency, TF over GST control)"
same,binding signal,SPDEF,"1.12 fold enrichment (6-mer frequency, TF over GST control)"
same,binding signal,ETV7,"1.16 fold enrichment (6-mer frequency, TF over GST control)"
same,binding signal,ELF5,"1.22 fold enrichment (6-mer frequency, TF over GST control)"
same,binding signal,ETV3,"1.17 fold enrichment (6-mer frequency, TF over GST control)"
same,binding signal,ETV6,"1.21 fold enrichment (6-mer frequency, TF over GST control)"
